Read-outs that look alike come from different tables or passages of the source.
Legend:
Settings in all cases: read-out: apparent Kd, n = 1
MAP2K5 = test system: MAP2K5
MAP4K4 = test system: MAP4K4
MAPK9 = test system: MAPK9
PIM3 = test system: PIM3
PRKAG2 = test system: PRKAG2
PRKCA = test system: PRKCA
PRKX = test system: PRKX
RPS6KA3 = test system: RPS6KA3
[1] = compound concentrations:100 nM and 1000 nM (sheet 'Lestaurtinib' of Supplementary Table 1),run:Lestaurtinib_02381_R1,Plate:MR004
[2] = compound concentrations:100 nM and 1000 nM (sheet 'Lestaurtinib' of Supplementary Table 1),run:Lestaurtinib_02381_R2,Plate:MR004
[3] = compound concentrations:100 nM and 1000 nM (sheet 'Lestaurtinib' of Supplementary Table 1),run:Lestaurtinib_02473_R2,Plate:MR010
[4] = compound concentrations:100 nM and 1000 nM (sheet 'Lestaurtinib' of Supplementary Table 1),run:Lestaurtinib_02566_R1,Plate:MR014
[5] = compound concentrations:100 nM and 1000 nM (sheet 'Lestaurtinib' of Supplementary Table 1),run:Lestaurtinib_02724_R3,Plate:MR021
[6] = compound concentrations:100 nM and 1000 nM (sheet 'Lestaurtinib' of Supplementary Table 1),run:Lestaurtinib_02748_R3,Plate:MR024
[7] = compound concentrations:100 nM and 1000 nM (sheet 'Lestaurtinib' of Supplementary Table 1),run:Lestaurtinib_02438_R2,Plate:MR008
[8] = compound concentrations:100 nM and 1000 nM (sheet 'Lestaurtinib' of Supplementary Table 1),run:Lestaurtinib_02443_R3,Plate:MR009
[9] = compound concentrations:100 nM and 1000 nM (sheet 'Lestaurtinib' of Supplementary Table 1),run:Lestaurtinib_02724_R1,Plate:MR021
[10] = compound concentrations:100 nM and 1000 nM (sheet 'Lestaurtinib' of Supplementary Table 1),run:Lestaurtinib_03172_R1,Plate:MR031
[11] = compound concentrations:100 nM and 1000 nM (sheet 'Lestaurtinib' of Supplementary Table 1),run:Lestaurtinib_02748_R1,Plate:MR024
[12] = compound concentrations:100 nM and 1000 nM (sheet 'Lestaurtinib' of Supplementary Table 1),run:Lestaurtinib_02487_R1,Plate:MR012

## Lestaurtinib
MAP2K5; compound concentrations:100 nM and 1000 nM (sheet 'Lestaurtinib' of Supplementary Table 1),run:Lestaurtinib_02364_R1,Plate:MR002
  potency estimated from few doses: 2240 nM
MAP2K5; [1]
  potency estimated from few doses: 1340 nM
MAP2K5; [2]
  potency estimated from few doses: 2420 nM
MAP2K5; compound concentrations:100 nM and 1000 nM (sheet 'Lestaurtinib' of Supplementary Table 1),run:Lestaurtinib_02437_R1,Plate:MR007
  potency estimated from few doses: 2430 nM
MAP2K5; [3]
  potency estimated from few doses: 2440 nM
MAP2K5; compound concentrations:100 nM and 1000 nM (sheet 'Lestaurtinib' of Supplementary Table 1),run:Lestaurtinib_02482_R3,Plate:MR011
  potency estimated from few doses: 2350 nM
MAP2K5; [4]
  potency estimated from few doses: 1960 nM
MAP2K5; [5]
  potency estimated from few doses: 1790 nM
MAP2K5; [6]
  potency estimated from few doses: 1820 nM
MAP2K5; compound concentrations:100 nM and 1000 nM (sheet 'Lestaurtinib' of Supplementary Table 1),run:Lestaurtinib_02766_R1,Plate:MR027
  potency estimated from few doses: 2210 nM
MAP4K4; [2]
  potency estimated from few doses: 2240 nM
MAP4K4; [7]
  potency estimated from few doses: 1430 nM
MAP4K4; compound concentrations:100 nM and 1000 nM (sheet 'Lestaurtinib' of Supplementary Table 1),run:Lestaurtinib_02443_R2,Plate:MR009
  potency estimated from few doses: 1700 nM
MAP4K4; [3]
  potency estimated from few doses: 1820 nM
MAP4K4; compound concentrations:100 nM and 1000 nM (sheet 'Lestaurtinib' of Supplementary Table 1),run:Lestaurtinib_02482_R2,Plate:MR011
  potency estimated from few doses: 1420 nM
MAPK9; [8]
  potency estimated from few doses: 1300 nM
MAPK9; [4]
  potency estimated from few doses: 1990 nM
MAPK9; compound concentrations:100 nM and 1000 nM (sheet 'Lestaurtinib' of Supplementary Table 1),run:Lestaurtinib_02572_R1,Plate:MR015
  potency estimated from few doses: 1720 nM
MAPK9; compound concentrations:100 nM and 1000 nM (sheet 'Lestaurtinib' of Supplementary Table 1),run:Lestaurtinib_02584_R3,Plate:MR017
  potency estimated from few doses: 2260 nM
MAPK9; compound concentrations:100 nM and 1000 nM (sheet 'Lestaurtinib' of Supplementary Table 1),run:Lestaurtinib_02624_R1,Plate:MR020
  potency estimated from few doses: 1410 nM
MAPK9; [9]
  potency estimated from few doses: 2240 nM
MAPK9; compound concentrations:100 nM and 1000 nM (sheet 'Lestaurtinib' of Supplementary Table 1),run:Lestaurtinib_02752_R3,Plate:MR025
  potency estimated from few doses: 2180 nM
MAPK9; compound concentrations:100 nM and 1000 nM (sheet 'Lestaurtinib' of Supplementary Table 1),run:Lestaurtinib_02896_R1,Plate:MR030
  potency estimated from few doses: 2120 nM
MAPK9; [10]
  potency estimated from few doses: 1900 nM
MAPK9; compound concentrations:100 nM and 1000 nM (sheet 'Lestaurtinib' of Supplementary Table 1),run:Lestaurtinib_03260_R1,Plate:MR033
  potency estimated from few doses: 1690 nM
PIM3; [11]
  potency estimated from few doses: 611 nM
PIM3; compound concentrations:100 nM and 1000 nM (sheet 'Lestaurtinib' of Supplementary Table 1),run:Lestaurtinib_02748_R2,Plate:MR024
  potency estimated from few doses: 656 nM
PIM3; [6]
  potency estimated from few doses: 1430 nM
PIM3; compound concentrations:100 nM and 1000 nM (sheet 'Lestaurtinib' of Supplementary Table 1),run:Lestaurtinib_02752_R2,Plate:MR025
  potency estimated from few doses: 795 nM
PIM3; compound concentrations:100 nM and 1000 nM (sheet 'Lestaurtinib' of Supplementary Table 1),run:Lestaurtinib_03260_R2,Plate:MR033
  potency estimated from few doses: 945 nM
PRKAG2; compound concentrations:100 nM and 1000 nM (sheet 'Lestaurtinib' of Supplementary Table 1),run:Lestaurtinib_02367_R2,Plate:MR003
  potency estimated from few doses: 1350 nM
PRKAG2; compound concentrations:100 nM and 1000 nM (sheet 'Lestaurtinib' of Supplementary Table 1),run:Lestaurtinib_02367_R3,Plate:MR003
  potency estimated from few doses: 1360 nM
PRKAG2; compound concentrations:100 nM and 1000 nM (sheet 'Lestaurtinib' of Supplementary Table 1),run:Lestaurtinib_02407_R1,Plate:MR005
  potency estimated from few doses: 888 nM
PRKAG2; compound concentrations:100 nM and 1000 nM (sheet 'Lestaurtinib' of Supplementary Table 1),run:Lestaurtinib_02407_R3,Plate:MR005
  potency estimated from few doses: 1340 nM
PRKAG2; compound concentrations:100 nM and 1000 nM (sheet 'Lestaurtinib' of Supplementary Table 1),run:Lestaurtinib_02422_R1,Plate:MR006
  potency estimated from few doses: 629 nM
PRKAG2; [7]
  potency estimated from few doses: 1210 nM
PRKAG2; compound concentrations:100 nM and 1000 nM (sheet 'Lestaurtinib' of Supplementary Table 1),run:Lestaurtinib_02473_R3,Plate:MR010
  potency estimated from few doses: 1240 nM
PRKAG2; [12]
  potency estimated from few doses: 352 nM
PRKAG2; compound concentrations:100 nM and 1000 nM (sheet 'Lestaurtinib' of Supplementary Table 1),run:Lestaurtinib_02566_R3,Plate:MR014
  potency estimated from few doses: 888 nM
PRKAG2; [11]
  potency estimated from few doses: 1240 nM
PRKAG2; [10]
  potency estimated from few doses: 1370 nM
PRKCA; [1]
  potency estimated from few doses: 2070 nM
PRKCA; compound concentrations:100 nM and 1000 nM (sheet 'Lestaurtinib' of Supplementary Table 1),run:Lestaurtinib_02381_R3,Plate:MR004
  potency estimated from few doses: 2400 nM
PRKCA; compound concentrations:100 nM and 1000 nM (sheet 'Lestaurtinib' of Supplementary Table 1),run:Lestaurtinib_02443_R1,Plate:MR009
  potency estimated from few doses: 1990 nM
PRKCA; [8]
  potency estimated from few doses: 2450 nM
PRKCA; [12]
  potency estimated from few doses: 1720 nM
PRKCA; [5]
  potency estimated from few doses: 1760 nM
PRKCA; [11]
  potency estimated from few doses: 2320 nM
PRKX; [2]
  potency estimated from few doses: 1490 nM
PRKX; compound concentrations:100 nM and 1000 nM (sheet 'Lestaurtinib' of Supplementary Table 1),run:Lestaurtinib_02487_R2,Plate:MR012
  potency estimated from few doses: 2110 nM
PRKX; compound concentrations:100 nM and 1000 nM (sheet 'Lestaurtinib' of Supplementary Table 1),run:Lestaurtinib_02487_R3,Plate:MR012
  potency estimated from few doses: 1350 nM
PRKX; compound concentrations:100 nM and 1000 nM (sheet 'Lestaurtinib' of Supplementary Table 1),run:Lestaurtinib_02768_R1,Plate:MR028
  potency estimated from few doses: 2230 nM
PRKX; compound concentrations:100 nM and 1000 nM (sheet 'Lestaurtinib' of Supplementary Table 1),run:Lestaurtinib_02802_R3,Plate:MR029
  potency estimated from few doses: 1970 nM
RPS6KA3; compound concentrations:100 nM and 1000 nM (sheet 'Lestaurtinib' of Supplementary Table 1),run:Lestaurtinib_02339_R3,Plate:MR001
  potency estimated from few doses: 1510 nM
RPS6KA3; compound concentrations:100 nM and 1000 nM (sheet 'Lestaurtinib' of Supplementary Table 1),run:Lestaurtinib_02438_R1,Plate:MR008
  potency estimated from few doses: 1840 nM
RPS6KA3; [8]
  potency estimated from few doses: 1650 nM
RPS6KA3; [12]
  potency estimated from few doses: 1150 nM
RPS6KA3; compound concentrations:100 nM and 1000 nM (sheet 'Lestaurtinib' of Supplementary Table 1),run:Lestaurtinib_02577_R1,Plate:MR016
  potency estimated from few doses: 1760 nM
RPS6KA3; [9]
  potency estimated from few doses: 1530 nM

— publication PMC11062922 (Nature Chemical Biology, 2023)
